# In PMC5540273 (PLoS ONE, 2017):
# Legend:
# Conditions in all cases: concentration: 1 μM, replicates: in singlicate; n = 1
# MKK7 = system: MKK7
# MKNK1 = system: MKNK1
# MKNK2 = system: MKNK2
# MLCK = system: T1, MLCK
# T1 construct: gene MYLK3
# MLK1 = system: T2, MLK1
# T2 construct: gene MAP3K9
# MLK2 = system: MLK2
# MLK3 = system: MLK3
# MRCKA = system: MRCKA
# MRCKB = system: T3, MRCKB
# T3 construct: gene CDC42BPB
# MST1R = system: MST1R
# MST1 = system: T4, MST1
# T4 construct: gene STK4
# MST2 = system: T5, MST2
# T5 construct: gene STK3
# MST3 = system: T6, MST3
# T6 construct: gene STK24
# MST4 = system: MST4
# MTOR = system: MTOR
# MUSK = system: MUSK
# MYLK2 = system: MYLK2
# MYLK4 = system: MYLK4
# MYLK = system: MYLK
# MYO3A = system: MYO3A
# 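Further: KINOMEscan kinase panel screen.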
SMILES,%Inh (MKK7) [%],%Inh (MKNK1) [%],%Inh (MKNK2) [%],%Inh (MLCK) [%],%Inh (MLK1) [%],%Inh (MLK2) [%],%Inh (MLK3) [%],%Inh (MRCKA) [%],%Inh (MRCKB) [%],%Inh (MST1R) [%],%Inh (MST1) [%],%Inh (MST2) [%],%Inh (MST3) [%],%Inh (MST4) [%],%Inh (MTOR) [%],%Inh (MUSK) [%],%Inh (MYLK2) [%],%Inh (MYLK4) [%],%Inh (MYLK) [%],%Inh (MYO3A) [%]
Fc1ccc(-c2ncn(CCCN3CCOCC3)c2-c2ccccn2)cc1 [SB-211742],0,0,0,0,0,27,0,0,0,0,2,32,9,0,27,0,3,0,0,0
O=c1cc(N2CCOCC2)nc2n(Cc3cccc(Cl)c3Cl)c(C3CC3)nn12 [GSK2358994],0,0,0,0,0,0,14,0,0,14,0,41,4,0,0,0,0,0,14,0
CN1c2ccc(CNc3ccc(F)cc3)cc2-c2c(cnn2C)S1(=O)=O,0,15,0,3,0,24,0,0,0,0,0,0,0,0,24,0,0,0,4,0
O=C(Nc1n[nH]c2cc(-c3cccc(F)c3)ccc12)C1CC1 [SB-735464],19,0,29,35,0,0,4,4,0,15,11,0,17,17,0,0,77,6,2,3
